The nature of experiment [1]: optical density shifts of acrAB sulA E. coli – strain DRC41, OD650, 48 h, E. coli filamentation inducer project, primary screen (AID 1152).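 Note: E. coli MC1000 strain DRC41 lacking acrAB efflux pump and sulA.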 As to conditions: higher = more signal, called active from +8 up or from −8 down.
The nature of experiment [2]: probe aLefty1 binding on compound microarray – biochemical, small-molecule microarray, 635/667 nm fluorescence, primary screen (AID 1153).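 Note: score merges spot fluorescence with signal-to-noise ratio from the scanned slide images.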 As to conditions: higher = more signal.
A short description of experiment [3]: plasmodial surface anion channel blockers, osmotic lysis – cell-based, P. falciparum Indochina, OD700, 1 h, primary screen (AID 1154). As to conditions: P. falciparum Indochina infected RBC osmotic lysis, higher = more signal, called active from +8 up or from −8 down.
The nature of experiment [4]: plasmodial surface anion channel blockers, osmotic lysis – cell-based, P. falciparum Indochina, OD700, 2 h, primary screen (AID 1155).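 Note: lysis reports solute entry through the parasite surface anion channel PSAC.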 The note with it: P. falciparum Indochina infected erythrocytes, higher = more signal, called active from +8 up or from −8 down.
Experiment [5] in a line: changes in parasitized red cell lysis, either direction – P. falciparum Indochina, OD700, 3 h, PSAC antagonist project, primary screen (AID 1156). As to conditions: P. falciparum-infected erythrocytes, osmotic lysis, higher = more signal, called active from +8 up or from −8 down.
A short description of experiment [6]: plasmodial surface anion channel blockers, osmotic lysis – cell-based, P. falciparum Indochina, OD700, 18 h, primary screen (AID 1157). As to conditions: P. falciparum Indochina infected erythrocytes, osmotic lysis OD700, 18 h; higher = more signal, called active from +8 up or from −8 down.
Experiment [7] in a line: S6 kinase pathway phospho-S6 level changes – cell-based, A549, cytoblot, luminescence, serum-stimulated, primary screen (AID 1158).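 Note: serum-stimulated A549 lung adenocarcinoma cells; signal is phosphorylated S6 detected by cytoblot immunostaining with HRP secondary.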 The note with it: 5 h, higher = more signal.
Experiment [8] concerns the target NADPH oxidase 2 (Homo sapiens) (UniProt P04839). The experiment is described as follows: compounds shifting NOX2 Amplex Red fluorescence – cell-based, HEK293-NOX2, PMA-stimulated, NOX inhibitor project, primary screen (AID 1159). Note: test concentration not given here. The note with it: 45 min, higher = more signal, called active from +8 up or from −8 down.
In experiment [9] the target is NADPH oxidase 4 (Homo sapiens) (UniProt Q9NPH5). The experiment is described as follows: compounds shifting NOX4 Amplex Red fluorescence – cell-based, HEK293-NOX4, tetracycline-induced, NOX inhibitor project, primary screen (AID 1160). The note with it: HEK293-NOX4, Amplex Red H2O2 fluorescence, 45 min; higher = more signal, called active from +8 up or from −8 down.
Experiment [10] deals with NADPH oxidase 5 (Homo sapiens) (UniProt Q96PH1). The experiment is described as follows: compounds shifting NOX5 Amplex Red fluorescence – cell-based, HEK293-NOX5, NOX inhibitor project, primary screen (AID 1161). The note with it: HEK293-NOX5, ionomycin, 45 min, higher = more signal.
Experiment [11] in a line: compound effects on lung adenocarcinoma cell viability – A549, calcein-AM fluorescence, 48 h, basal, profiling panel (AID 1162). Note: test concentration not given here. The note with it: higher = more signal.
The nature of experiment [12]: compound effects on differentiated 3T3-L1 adipocyte viability – cell-based, 3T3-L1 adipocytes, calcein-AM fluorescence, 48 h, basal, profiling panel (AID 1163). Note: test concentration not given here. As to conditions: 3T3-L1 adipocytes viability, higher = more signal.
Experiment [13] is described as follows: compound effects on hepatocellular carcinoma cell viability – HepG2, calcein-AM fluorescence, 48 h, basal, profiling panel (AID 1164). Note: test concentration not given here. As to conditions: higher = more signal.
A short description of experiment [14]: compound effects on multiple myeloma cell viability – MM1S, calcein-AM fluorescence, 48 h, basal, profiling panel (AID 1165).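 Note: viability of MM1S multiple myeloma cells under basal unstimulated conditions; test concentration not given here.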 The note with it: higher = more signal.
Experiment [15] can be described thus: calcein-AM signal in unstimulated myeloma cells – cell-based, calcein-AM fluorescence, 48 h, PK04 Diversity Set, profiling panel (AID 1166).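 Note: cells grown under basal conditions without added stimulus; test concentration not given here.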 As to conditions: RPMI8226 myeloma viability, higher = more signal.
The nature of experiment [16]: JC-1 mitochondrial signal, unstimulated HepG2 cells – cell-based, JC-1 fluorescence, 24 h, 100 nL compound, profiling panel (AID 1167). Note: test concentration not given here. As to conditions: HepG2 mitochondrial potential, higher = more signal.
A short description of experiment [17]: JC-1 mitochondrial signal, unstimulated adipocytes – cell-based, JC-1 fluorescence, 3T3-L1 adipocytes, 24 h, 100 nL compound, profiling panel (AID 1168). Note: test concentration not given here. As to conditions: JC-1 mitochondrial fluorescence, higher = more signal, called active from +8 up or from −8 down.
The nature of experiment [18]: JC-1 mitochondrial signal, unstimulated myeloma cells – cell-based, JC-1 fluorescence, RPMI8226, 24 h, 100 nL compound, profiling panel (AID 1169). Note: test concentration not given here. As to conditions: JC-1 mitochondrial potential fluorescence, higher = more signal.
A short description of experiment [19]: JC-1 mitochondrial signal, unstimulated MM1S myeloma – cell-based, JC-1 fluorescence, 24 h, 100 nL compound, profiling panel (AID 1170). Note: test concentration not given here. The note with it: MM1S mitochondrial potential, higher = more signal.
The nature of experiment [20]: resazurin metabolic signal in A549 cells – cell-based, resazurin fluorescence, 24 h, PK04 Diversity Set, profiling panel (AID 1171). Note: test concentration not given here. As to conditions: A549 viability, higher = more signal, called active from +8 up or from −8 down. (In general: Alamar Blue is a resazurin reagent that responds to reducing activity.)

Activity calls are given as the source filed them.

Chain of NADPH oxidase 4 (Homo sapiens) (Q9NPH5 whole entry, looked up): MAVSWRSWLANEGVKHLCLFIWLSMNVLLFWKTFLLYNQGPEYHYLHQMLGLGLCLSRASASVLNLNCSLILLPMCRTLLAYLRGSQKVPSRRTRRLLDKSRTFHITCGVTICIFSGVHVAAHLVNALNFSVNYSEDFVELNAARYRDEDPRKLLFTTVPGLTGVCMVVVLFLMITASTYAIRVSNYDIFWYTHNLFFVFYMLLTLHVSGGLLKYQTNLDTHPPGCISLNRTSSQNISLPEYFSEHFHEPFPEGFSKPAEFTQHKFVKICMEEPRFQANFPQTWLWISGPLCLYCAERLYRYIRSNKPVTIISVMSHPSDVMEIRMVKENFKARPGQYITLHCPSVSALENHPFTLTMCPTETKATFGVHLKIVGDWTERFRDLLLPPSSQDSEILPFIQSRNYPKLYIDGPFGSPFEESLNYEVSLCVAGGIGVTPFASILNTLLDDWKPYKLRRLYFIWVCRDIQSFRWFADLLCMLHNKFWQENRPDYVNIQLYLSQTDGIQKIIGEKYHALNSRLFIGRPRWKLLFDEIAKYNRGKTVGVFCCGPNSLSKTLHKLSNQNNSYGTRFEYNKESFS
Chain of NADPH oxidase 5 (Homo sapiens) (Q96PH1 whole entry, looked up): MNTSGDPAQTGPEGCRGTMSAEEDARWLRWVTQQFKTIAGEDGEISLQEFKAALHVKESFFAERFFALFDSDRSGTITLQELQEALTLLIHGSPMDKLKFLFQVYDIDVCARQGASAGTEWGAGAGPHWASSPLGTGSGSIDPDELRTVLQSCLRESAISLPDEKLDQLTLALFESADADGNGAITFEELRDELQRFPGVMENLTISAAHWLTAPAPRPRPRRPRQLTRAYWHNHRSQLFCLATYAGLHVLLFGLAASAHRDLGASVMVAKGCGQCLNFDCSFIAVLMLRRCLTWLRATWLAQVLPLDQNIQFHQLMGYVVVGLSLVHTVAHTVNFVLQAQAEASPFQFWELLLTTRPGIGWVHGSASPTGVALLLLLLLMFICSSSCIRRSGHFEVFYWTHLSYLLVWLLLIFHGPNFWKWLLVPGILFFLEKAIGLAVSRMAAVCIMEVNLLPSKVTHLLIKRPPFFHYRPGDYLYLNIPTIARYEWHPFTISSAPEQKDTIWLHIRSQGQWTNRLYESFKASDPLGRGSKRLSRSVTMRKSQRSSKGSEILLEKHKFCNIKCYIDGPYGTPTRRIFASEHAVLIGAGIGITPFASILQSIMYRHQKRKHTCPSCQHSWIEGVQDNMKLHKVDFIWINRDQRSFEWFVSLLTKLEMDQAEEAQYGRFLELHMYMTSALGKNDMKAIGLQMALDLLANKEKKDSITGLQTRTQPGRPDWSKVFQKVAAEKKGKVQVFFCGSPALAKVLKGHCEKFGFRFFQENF
Chain of NADPH oxidase 2 (Homo sapiens) (P04839 whole entry, looked up): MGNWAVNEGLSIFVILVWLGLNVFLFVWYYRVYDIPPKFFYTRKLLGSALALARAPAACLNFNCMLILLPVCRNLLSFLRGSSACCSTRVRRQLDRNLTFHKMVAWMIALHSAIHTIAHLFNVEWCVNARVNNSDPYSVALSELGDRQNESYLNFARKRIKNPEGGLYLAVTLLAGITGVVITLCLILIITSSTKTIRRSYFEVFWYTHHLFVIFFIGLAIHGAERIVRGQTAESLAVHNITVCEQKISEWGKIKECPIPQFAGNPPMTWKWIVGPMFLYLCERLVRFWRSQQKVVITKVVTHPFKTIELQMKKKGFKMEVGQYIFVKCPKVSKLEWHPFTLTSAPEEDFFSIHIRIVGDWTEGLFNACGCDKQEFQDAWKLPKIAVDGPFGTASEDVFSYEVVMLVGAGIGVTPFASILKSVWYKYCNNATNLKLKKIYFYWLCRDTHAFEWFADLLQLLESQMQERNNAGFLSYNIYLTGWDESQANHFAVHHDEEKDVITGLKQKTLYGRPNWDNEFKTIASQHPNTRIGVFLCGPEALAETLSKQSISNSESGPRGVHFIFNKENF

On to `Cc1ccc(S[C@]2(C(=O)O)CC(=O)N(Cc3cc(C(F)(F)F)cc(C(F)(F)F)c3)[C@@H]2c2ccc(CO)cc2I)cc1`, for which the z-score is 0.367 (inactive) in experiment [1]; 5.86 (inactive) in experiment [3]; 0.877 (inactive) in experiment [4]; 1.03 (inactive) in [5]; 0.522 (inactive) in [6]; 0.243 in [7]. The z-score in experiment [8] was 1.75 (inactive); in experiment [9], -2.5 (inactive); in experiment [10], 0.547; in experiment [11] it was 0.673; in experiment [12], 0.429; in [13] it was 0.324. The z-score is -3 in experiment [14]; -2.22 in experiment [15]; -0.338 in [16]; -0.459 (inactive) in [17]; -0.325 in experiment [18]; -1.36 in experiment [19]. Also, the z-score in experiment [20] was 0.288 (inactive). This compound showed a composite z-score in experiment [2] of 0.26.

As to `C=CC[C@]1(C(=O)O)N=C(c2ccc(OCCCO)cc2)O[C@H]1c1ccccc1N=[N+]=[N-]`, the z-score in experiment [1] is 1.76 (inactive); in experiment [3], 32.9 (active); in [4] it was 29.4 (active); in experiment [5] it was 3.38 (inactive); in [6], 9.45 (active); in [7], 0.883. In addition, the z-score in experiment [8] was -1.53 (inactive); in experiment [9] it was 0.823 (inactive); in [10], -0.199; in [11], 0.144; in experiment [12], 0.722; in experiment [13], -0.489. Moreover, the z-score in experiment [14] is -2.19; in [15], -0.0144; in experiment [16], 0.0206; in [17], 0.504 (inactive); in [18], -0.837; in [19], -0.783. Besides, the z-score in [20] was 0.909 (inactive). Moreover, the composite z-score in experiment [2] is 0.0299.

As to `O=C/C=C/c1ccc(/C=C/c2ccccc2)cc1`, the z-score is 2.42 (inactive) in [1]; 3.87 (inactive) in experiment [3]; -0.941 (inactive) in experiment [4]; 1.17 (inactive) in experiment [5]; -1.73 (inactive) in [6]; 0.972 in experiment [7]. Moreover, the z-score in experiment [8] is 0.825 (inactive); in experiment [9], -1.69 (inactive); in [10], 1.4; in experiment [11], 1; in experiment [12], -0.111; in experiment [13], -0.167. Besides, the z-score was -3.21 in experiment [14]; -4.46 in experiment [15]; -0.228 in experiment [16]; 1.26 (inactive) in experiment [17]; -0.949 in [18]; -2.1 in experiment [19]. In [20], the z-score was 0.22 (inactive). This compound had a composite z-score in [2] of 0.25.

For the compound `C=CCC(OC(C)=O)[C@@H]1[C@@H](N(Cc2ccc(-c3cccc(C(F)(F)F)c3)o2)C(=O)Cc2ccc(F)cc2)c2cc(OCCCO)ccc2N1C(=O)c1ccc(-c2ccccc2)cc1` (stereo not given in full), the z-score is -1.01 (inactive) in experiment [1]; 1.23 (inactive) in [3]; -0.401 (inactive) in experiment [4]; -0.642 (inactive) in [5]; -0.255 (inactive) in experiment [6]; -0.0924 in experiment [7]. Moreover, the z-score was -0.0336 (inactive) in experiment [8]; 1.1 (inactive) in [9]; 1.29 in [10]; 0.468 in experiment [11]; 0.145 in [12]; 0.536 in experiment [13]. Further, the z-score is 1.16 in experiment [14]; -0.147 in experiment [15]; 1.88 in experiment [16]; -1.64 (inactive) in experiment [17]; -0.582 in [18]; 0.286 in experiment [19]. Further, the z-score in experiment [20] is 0.303 (inactive). Further, in experiment [2], the composite z-score was -0.0489.

Turning to `COc1cc2c(cc1OC)CN(C(=O)[C@H]1[C@@H]3C(=O)O[C@@H](c4ccccc4)[C@@H](c4ccccc4)N3[C@@H](c3ccccc3OCCO)[C@]13C(=O)Nc1ccc(C#CC4(O)CCCCCC4)cc13)CC2`, the z-score was 2.29 (inactive) in [1]; 3.02 (inactive) in [3]; 2.11 (inactive) in experiment [4]; 3.25 (inactive) in [5]; 1.89 (inactive) in experiment [6]; 0.389 in experiment [7]. The z-score in [8] is 1.07 (inactive); in [9], 1.65 (inactive); in experiment [10], 1.43; in experiment [11], 0.434; in [12], -0.0514; in [13], 1.64. In addition, the z-score in experiment [14] was -0.988; in [15] it was -1.93; in experiment [16], -0.198; in experiment [17], 0.994 (inactive); in experiment [18], -0.812; in experiment [19] it was -1.41. In addition, in experiment [20], the z-score is -0.771 (inactive). In addition, the composite z-score in experiment [2] is 0.0686.

Regarding `C=C(C)[C@@H]1CC=C(C(O)C2C=CC3C(=O)NC(=O)C3N2Nc2ccccn2)CC1` (stereo not given in full), the z-score in experiment [1] was -1.56 (inactive); in [3], 0.671 (inactive); in experiment [4], 0.613 (inactive); in experiment [5] it was 0.0385 (inactive); in [6], 0.876 (inactive); in [7] it was -1.11. The z-score in experiment [8] is -1.02 (inactive); in experiment [9] it was -2.89 (inactive); in [10], -2.69; in [11], -0.592; in experiment [12] it was -1.11; in experiment [13], -0.914. Moreover, the z-score in [14] is 0.0217; in experiment [15], -0.97; in experiment [16] it was -1.66; in experiment [17], 0.344 (inactive); in experiment [18], 0.921; in [19], -0.0607. Further, in experiment [20], the z-score was -0.981 (inactive). In [2], this compound gave a composite z-score of 0.497.

The values are drawn from PubChem BioAssay.
